Results from PubChem BioAssay AID1159580 (chemical genetic matrix, 2015).
Hit rate of the full screen: of about 5,500 compounds, about 2,000 (36%) were called active. Roughly 18% stayed inconclusive and do not appear here. Rule as the data show it: active = normalized growth mostly below about 0.91 (no sharp cut-off); inconclusive = no clear call, values can overlap the other calls; inactive = mostly above about 0.92. This is one part of the list.

Experiment: chemical genetic growth profiling, strain panel (AID 1159580);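 also: tested at 20 µM; growth read once vehicle control cultures reached saturation at 30 °C; 1 = growth at the plate median or of vehicle wells; lower values mean less growth of the strain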
Settings: S. cerevisiae deletion strains, growth OD

Measured: normalized growth

COC(=O)C1=C(C)NC(C)=C(C(=O)OCC(C)C)C1c1ccccc1[N+](=O)[O-] (centres undefined)
inactive: locus YBR171W, strain sec66, stronger effect = lower value 0.898 | locus YDL040C, strain nat1, stronger effect = lower value 0.953 | locus YDR137W, strain rgp1, stronger effect = lower value 0.866 | locus YDR159W, strain sac3, stronger effect = lower value 0.958 | locus YDR195W, strain ref2 1.06 | locus YER111C, strain swi4, stronger effect = lower value 0.945 | locus YML120C, strain ndi1, stronger effect = lower value 0.978 | locus YOR001W, strain rrp6, stronger effect = lower value 0.952 | locus YOR080W, strain dia2, stronger effect = lower value 0.958 | locus YOR290C, strain snf2, stronger effect = lower value 0.912 | locus YPL078C, strain atp4, stronger effect = lower value 0.94
active: locus YAL021C, strain ccr4, stronger effect = lower value 0.0808 | locus YAL026C, strain drs2, stronger effect = lower value 0.216 | locus YAL030W, strain snc1, stronger effect = lower value 0.239 | locus YBL061C, strain skt5, stronger effect = lower value 0.19 | locus YBR009C, strain hhf1, stronger effect = lower value 0.224 | locus YBR023C, strain chs3, stronger effect = lower value 0.176 | locus YBR231C, strain swc5, stronger effect = lower value 0.212 | locus YBR279W, strain paf1, stronger effect = lower value 0.451 | locus YCL011C, strain gbp2, stronger effect = lower value 0.257 | locus YCL016C, strain dcc1, stronger effect = lower value 0.462 | locus YCL069W, strain vba3, stronger effect = lower value 0.413 | locus YCR088W, strain abp1, stronger effect = lower value 0.39 | locus YDL005C, strain med2, stronger effect = lower value 0.193 | locus YDR001C, strain nth1, stronger effect = lower value 0.468 | locus YDR069C, strain doa4, stronger effect = lower value 0.0857 | locus YDR297W, strain sur2, stronger effect = lower value 0.167 | locus YDR334W, strain swr1, stronger effect = lower value 0.24 | locus YDR335W, strain msn5, stronger effect = lower value 0.814 | locus YDR392W, strain spt3, stronger effect = lower value 0.122 | locus YEL003W, strain gim4, stronger effect = lower value 0.463 | locus YEL037C, strain rad23, stronger effect = lower value 0.296 | locus YEL061C, strain CIN8 (second series), stronger effect = lower value 0.33 | locus YER015W, strain faa2, stronger effect = lower value 0.177 | locus YER016W, strain bim1, stronger effect = lower value 0.52 | locus YER155C, strain BEM2 (second series), stronger effect = lower value 0.259 | locus YFR010W, strain ubp6, stronger effect = lower value 0.382 | locus YGL167C, strain pmr1, stronger effect = lower value 0.214 | locus YGL173C, strain kem1, stronger effect = lower value 0.098 | locus YGL227W, strain vid30, stronger effect = lower value 0.769 | locus YGL240W, strain doc1, stronger effect = lower value 0.259 | locus YGL253W, strain hxk2, stronger effect = lower value 0.303 | locus YHR013C, strain ard1, stronger effect = lower value 0.209 | locus YHR027C, strain rpn1, stronger effect = lower value 0.164 | locus YHR030C, strain SLT2, stronger effect = lower value 0.472 | locus YHR079C, strain IRE1, stronger effect = lower value 0.385 | locus YHR142W, strain chs7, stronger effect = lower value 0.209 | locus YJL092W, strain hpr5, stronger effect = lower value 0.422 | locus YJL095W, strain BCK1 (second series), stronger effect = lower value 0.112 | locus YJL095W, strain BCK1, stronger effect = lower value 0.35 | locus YJL115W, strain asf1, stronger effect = lower value 0.424 | locus YJL129C, strain trk1, stronger effect = lower value 0.852 | locus YJL154C, strain vps35, stronger effect = lower value 0.344 | locus YJL164C, strain tpk1, stronger effect = lower value 0.16 | locus YJL166W, strain qcr8, stronger effect = lower value 0.177 | locus YJL187C, strain SWE1, stronger effect = lower value 0.206 | locus YJR066W, strain TOR1, stronger effect = lower value 0.57 | locus YKL160W, strain elf1, stronger effect = lower value 0.486 | locus YKR026C, strain gcn3, stronger effect = lower value 0.559 | locus YKR091W, strain srl3, stronger effect = lower value 0.589 | locus YLL001W, strain dnm1, stronger effect = lower value 0.42 | locus YLL026W, stronger effect = lower value 0.333 | locus YLL041C, strain sdh2, stronger effect = lower value 0.279 | locus YLR027C, strain aat2, stronger effect = lower value 0.22 | locus YLR113W, strain HOG1, stronger effect = lower value 0.308 | locus YLR221C, strain rsa3, stronger effect = lower value 0.342 | locus YLR258W, strain gsy2, stronger effect = lower value 0.209 | locus YLR262C, strain YPT6 (second series), stronger effect = lower value 0.114 | locus YLR320W, strain mms22, stronger effect = lower value 0.159 | locus YLR342W, strain FKS1, stronger effect = lower value 0.163 | locus YLR357W, strain rsc2, stronger effect = lower value 0.452 | locus YLR370C, strain arc18, stronger effect = lower value 0.273 | locus YLR384C, strain iki3, stronger effect = lower value 0.75 | locus YMR058W, strain fet3, stronger effect = lower value 0.0888 | locus YMR125W, strain sto1, stronger effect = lower value 0.462 | locus YMR129W, stronger effect = lower value 0.633 | locus YMR205C, strain PFK2, stronger effect = lower value 0.179 | locus YMR231W, strain pep5, stronger effect = lower value 0.141 | locus YNL071W, strain lat1, stronger effect = lower value 0.194 | locus YNL183C, strain NPR1, stronger effect = lower value 0.561 | locus YNL209W, strain ssb2, stronger effect = lower value 0.111 | locus YNL248C, strain rpa49, stronger effect = lower value 0.488 | locus YNL322C, strain KRE1 (second series), stronger effect = lower value 0.403 | locus YNR049C, strain mso1, stronger effect = lower value 0.551 | locus YOR070C, strain gyp1, stronger effect = lower value 0.492 | locus YOR083W, strain WHI5, stronger effect = lower value 0.43 | locus YOR106W, strain vam3, stronger effect = lower value 0.135 | locus YOR231W, strain MKK1, stronger effect = lower value 0.513 | locus YOR265W, strain rbl2, stronger effect = lower value 0.204 | locus YOR270C, strain vph1, stronger effect = lower value 0.153 | locus YPL051W, strain arl3, stronger effect = lower value 0.129 | locus YPL106C, strain sse1, stronger effect = lower value 0.299 | locus YPL240C, strain hsp82, stronger effect = lower value 0.242 | locus YPL256C, strain CLN2, stronger effect = lower value 0.415
